CHT block = inhibits the human high affinity choline transporter. CHT-expressing cells, membrane potential dye, choline response; active compounds read low. B-score at 10 µM. 310,000 compounds, 0.86% hits. AID 488975;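 active = B-score over 3 SD under the library average, and starting fluorescence ratio not unusually high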;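 also: choline stimulus applied at its EC90 after an EC20 pre-addition; B-score computed on integrated fluorescence ratio after choline addition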
Mot1-301 SUMO = SUMOylation pathway inhibition by Mot1-301 growth rescue | 320,000 compounds, 1% hits | S. cerevisiae Mot1-301 growth rescue, ATP luminescence, 38.5C; percent above DMSO median, 100 means doubled | growth rescue, % at 18.8 µM | AID 2716;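 active = every valid replicate shows activation above 250% relative to neutral control wells; inactive = the rest, any valid replicate at or below 250%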
MEKK2wt PB1 HTS = raises or lowers MEK5 binding to wildtype human MEKK2 PB1 domain; Q9Y2U5; bead flow cytometry, Alexa488-MEK5 binding to MEKK2 WT; actives lie on both sides; binding response (% of control), % at 10 µM; 290,000 compounds, 1.1% hits; AID 1531; in the data active = binding response below about 67% or above about 130%
MEKK2 mut-MEK5 = signal of MEK5 binding to mutant human MEKK2 PB1 domain. bead flow cytometry, Alexa488-MEK5 binding to MEKK2 mutant. percent response, % at 10 µM. 290,000 compounds, 0.35% hits; in the data active = percent response above about 24%, passing the limit was not always enough
CHT PAM = human CHT allosteric activation | Q9GZV3 | CHT-expressing cells, membrane potential dye, choline EC20; active compounds read high; LV-AA mutant CHT in HEK293 cells | B-score at 10 µM | 310,000 compounds, 0.49% hits | AID 488977;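 active = initial fluorescence not abnormally high and integrated response B-score, plate-corrected, over 3 SD above library mean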
MEKK3 PB1 HTS = raises or lowers MEK5 binding to the human MEKK3 PB1 domain; binding response (% of control), % at 10 µM; 290,000 compounds, 1.4% hits; bead-based flow cytometry, Alexa488-MEK5 binding to MEKK3; actives lie on both sides; 0 = blocked by unlabeled MEK5, 100 = vehicle; Q99759;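 active = binding response more than 3 SD above or below the average of its plate-row segment, actives on both sides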;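 also: Alexa488 bead fluorescence after subtracting the streptavidin-only scavenger bead signal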
Target sequence (Q99759 whole entry, looked up, the tested form may be a part): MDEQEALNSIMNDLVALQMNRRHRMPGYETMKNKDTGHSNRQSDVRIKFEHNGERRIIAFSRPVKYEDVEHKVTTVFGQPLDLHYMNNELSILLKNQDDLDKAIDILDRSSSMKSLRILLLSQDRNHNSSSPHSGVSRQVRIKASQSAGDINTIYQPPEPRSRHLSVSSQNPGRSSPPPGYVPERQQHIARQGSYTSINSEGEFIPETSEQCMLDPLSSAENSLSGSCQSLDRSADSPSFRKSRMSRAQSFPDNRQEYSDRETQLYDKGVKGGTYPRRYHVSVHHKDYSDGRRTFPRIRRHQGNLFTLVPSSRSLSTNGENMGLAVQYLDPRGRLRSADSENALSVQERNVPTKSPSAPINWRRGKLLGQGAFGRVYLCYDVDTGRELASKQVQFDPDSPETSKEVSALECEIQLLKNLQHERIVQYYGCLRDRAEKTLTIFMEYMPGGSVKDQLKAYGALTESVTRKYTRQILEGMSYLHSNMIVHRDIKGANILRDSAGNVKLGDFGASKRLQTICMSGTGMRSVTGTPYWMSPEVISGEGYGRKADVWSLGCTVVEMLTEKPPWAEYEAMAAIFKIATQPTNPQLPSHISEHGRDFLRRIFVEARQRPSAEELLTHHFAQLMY
MEKK2wt confirm = raises or lowers MEK5 binding to wildtype human MEKK2, retest; shares compounds with MEKK3 PB1 HTS; bead flow cytometry, Alexa488-MEK5 binding to MEKK2 WT; actives lie on both sides; binding response (% of control), % at 10 µM; 5,900 compounds, 2.4% hits; in the data active = binding response below about 16% or above about 210%; inactive = in between
MEKK2mut-MEK5 = signal of MEK5 binding to mutant human MEKK2, retest | AID 1893 | percent response, % at 10 µM | bead flow cytometry, Alexa488-MEK5 binding to MEKK2 mutant | 5,900 compounds, 2% hits | shares compounds with MEKK3 PB1 HTS; in the data active = percent response mostly above about 71%, no sharp cut-off; inactive = mostly below about 38%;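 also: higher means compound restores mutant binding toward wildtype level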
MEKK3-MEK5 inh = MEKK3-MEK5 PB1 inhibition, single concentration confirmation; shares compounds with MEKK3 PB1 HTS; bead flow cytometry, Alexa488-MEK5 binding to MEKK3; active compounds read low; binding response (% of control), % at 10 µM; 5,900 compounds, 1.8% hits;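 active = binding response below 72% of control, or above a set upper limit, though filed actives all read lower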;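 also: lower values mean stronger disruption of MEK5 binding to MEKK3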
Hits are given with their value; . = inactive; / = no result given; [ ] = another dose, or the depositor's remark. Only some compounds are listed: those with a hit (about 4.1% of all), similar ones and a draw of the others.

SMILES | CHT block | Mot1-301 SUMO | MEKK2wt PB1 HTS | MEKK2 mut-MEK5 | CHT PAM | MEKK3 PB1 HTS | MEKK2wt confirm | MEKK2mut-MEK5 | MEKK3-MEK5 inh
CC(O)CNc1cnccn1 (stereo not drawn) | . | . | . | . | . | . | / | / | /
O=C(O)c1cccc(N2C(=O)c3cccc(Oc4ccc(Cl)cc4)c3C2=O)c1 | . | . | . | . | . | 131.0 | . | . | .
CC(CCc1ccccc1)NC(=O)C(=O)NCCc1ccccc1 (stereo not drawn) | . | . | . | . | . | . | / | / | /
CN(C(=O)CSc1ncccc1C(=O)O)c1ccccc1 | . | . | . | . | . | . | / | / | /
CCCNC(=O)c1cc(Cl)c(NC(=O)C2=CSCCO2)cc1OC | . | . | . | . | . | . | / | / | /
CN(CCCCCNC(=O)/C=N/O)Cc1ccccc1 | / | / | . | . | / | . | / | / | /
CC(=O)Nc1ccc(NC(=O)C2CCCCN2S(=O)(=O)c2ccc(C(C)(C)C)cc2)cc1 (stereo not drawn) | . | . | . | . | . | . | / | / | /
COc1cccc(Nc2ncccc2C(=O)Nc2ccccc2)c1 | . | . | . | . | . | 129 | . | . | .
CC(C)(C)c1cc(NS(=O)(=O)c2cccs2)no1 | . | . | . | . | . | . | / | / | /
CCCCC1=NN(C(=O)c2ccco2)C(O)(C(F)(F)F)C1 (stereo not drawn) | . | . | . | . | . | . | / | / | /
Cc1oc(/C=N/NC(=O)CC2(C)OCCO2)cc1Br | . | . | . | . | . | 132 | . | . | .
Cc1ccc(S(=O)(=O)NC2=NCN(C(C)C)CN2)cc1 | . | . | . | . | . | . | / | / | /
Cc1ccccc1-c1nn(-c2ccc(F)cc2F)cc1CNCCCN(C)C | . | . | 140.0 | . | . | . | . | . | .
O=C(/C=C/c1ccccc1Cl)Nc1ccc(-c2nnc3n2CCCCC3)cc1 | . | . | . | . | . | 137 | . | . | .
CCCN1CCN(C(=S)Nc2ccccc2C(F)(F)F)CC1 | . | . | . | . | . | . | / | / | /
Nc1ccc(-c2ccc(N)c(C(=O)O)c2)cc1C(=O)O | . | . | 46[inhibitor] | . | . | 44[inhibitor] | . | . | .
OC(CNCCc1ccc(C(F)(F)F)cc1)COc1ccc2ccccc2c1 (stereo not drawn) | . | . | . | . | . | . | / | / | /
Cc1ccc2nc(N(CCCN(C)C)C(=O)c3ccc(Br)s3)sc2c1 | . | . | 169.0 | . | . | . | . | . | .
Cc1cccc(NC(=O)C2CC3CCC2C3)c1C (stereo not drawn) | . | . | / | / | . | / | / | / | /
CCOc1cc(N2CCOCC2)c(OCC)cc1NC(=O)CN1CCC(Cc2ccccc2)CC1 | . | . | . | . | . | 149 | . | . | .
COc1cc(CCN2C(=O)c3cccc4cccc(c34)C2=O)c(S(=O)(=O)N2CCC(C)CC2)cc1OC | . | . | . | . | . | . | / | / | /
CCN(CC(=O)NCc1ccc(F)cc1)C(=O)c1ccc(COc2ccccc2)cc1 | . | . | . | . | . | . | / | / | /
Cc1cccc(CN2CCN(C(c3ccccc3)c3ccc(Cl)cc3)CC2)c1 (stereo not drawn) | . | . | 155 | . | . | . | . | . | .
CCN1CCN(C(c2ccccc2)c2nnnn2Cc2ccccc2)CC1 (stereo not drawn) | . | . | 139 | . | . | 144 | . | . | .
CCOc1ccc2[nH]c3c(N4CCc5ccccc5C4)ncnc3c2c1 | . | . | 187.0 | . | . | . | . | . | .

Compound activity from PubChem.
